Experimental data as given in PubChem BioAssay AID624483 (NMMLSC, 2012).
Screen size: about 360,000 compounds; about 11,000 (3.1%) were called active. About 2% were inconclusive and are not listed. Cut-off read from the data, not from the text of the source: active = fluorescence intensity above about 16000; inconclusive = no clear call, values can overlap the other calls; inactive = below that. For the sample, actives were picked, then their nearest neighbours and some compounds at random.

Experiment: counter-screen for toxin protease inhibitors: compound fluorescence, primary screen, artefact control for toxin protease inhibitor project, biochemical, multiplex microsphere, HTS (AID 624483)
Conditions: compound autofluorescence counterscreen, microsphere flow cytometry; active compounds read high

| Compound | fluorescence intensity |
| --- | --- |
| CN(C)c1nc(N)nc(CSc2nnnn2-c2cccc3ccccc23)n1 | 16800 (active) |
| Cc1ccc(C(=O)N(CN2CCCC2=O)c2ccc(F)cc2)cc1 | 24000 (active) |
| CCOC(=O)C1CCCN(C(=O)c2ccc(C)c(F)c2)CC1 (centres undefined) | 3730 (inactive) |
| CCOC(=O)[C@]12CCC=C1N(Cc1ccco1)C(=O)[C@H](CC(=O)N1CCSCC1)C2 | 4160 (inactive) |
| Cc1cccc(/C(N)=N/OC(=O)c2ccccc2Cl)c1 | 2520 (inactive) |
| CCOC(=O)C1(CCOc2ccccc2)CCN(Cc2cc(OC)cc(OC)c2)CC1 | 3960 (inactive) |
| Cc1c(C(=O)NCC2CC2)sc(=O)n1Cc1cccc(F)c1 | 5240 (inactive) |
| CCCS(=O)(=O)NC(=O)C1(C)CCCN(C(=O)c2ccnc(Cl)c2)C1 (centres undefined) | 3780 (inactive) |
| CC(=O)Nc1cc(-c2ccccc2N(C)C)cn2c(-c3ccc(F)c(Cl)c3)cnc12 | 3420 (inactive) |
| CCOc1cc(C2C(C(=O)OC)=CN(C3CCCC3)C=C2C(=O)OC)cc(Br)c1O | 8950 (inactive) |
| O=C(COC(=O)c1ccc(F)c(S(=O)(=O)N2CCOCC2)c1)NCc1ccc2c(c1)OCO2 | 3750 (inactive) |
| CC(C)CCNC(=O)CN(C(=O)Cn1nnc(-c2ccc(F)cc2)n1)C1CCCC1 | 7590 (inactive) |
| Cc1ccc(Nc2cc(=O)n(C3CCCCC3)c(=O)[nH]2)cc1C | 3080 (inactive) |
| Cc1ccc2nc(-c3ccc(NC(=O)c4cccnc4)cc3)oc2c1 | 4480 (inactive) |
| CC(=O)N1CCN(CC(c2ccccc2)c2ccccc2)CC1 | 3040 (inactive) |
| Cn1c(Cc2cccs2)nnc1SCC(=O)Nc1ccccc1 | 5420 (inactive) |
| COc1ccc2c(c1)CCc1c(C(=O)N3CCCC3)noc1-2 | 21100 (active) |
| CC(C)c1cccc(C(C)C)c1Nc1cn[nH]c1 | 6170 (inactive) |
| CCOC(=O)C1=CCC(c2ccc(F)cc2)N(S(=O)(=O)c2ccc(C)cc2)C1 (centres undefined) | 6000 (inactive) |
| CC(C)C[C@@H]1COc2cc(N3CCC[C@@H]3CO)ccc2S(=O)(=O)N1 | 6270 (inactive) |
| O=C(COC(=O)Cc1ccc(Br)cc1)Nc1ccc(N2CCOCC2)cc1 | 8590 (inactive) |
| CC1=C(C(=O)N(C(C)C)C(C)C)CC(CC(=O)NCC2CCCCC2)C(=O)N1Cc1ccccc1 (centres undefined) | 5490 (inactive) |
| Cc1nc([N+](=O)[O-])cn1CC(=O)Nc1ccc(Cl)cc1 | 3080 (inactive) |
| Cc1ccc(-c2cnc(C(O)c3cccc(C)c3C)[nH]2)cc1 (centres undefined) | 3860 (inactive) |

| Compound | fluorescence intensity |
| --- | --- |
| Cc1ccc(-c2nc(C)sc2CC(=O)OCC(=O)Nc2c(F)cccc2F)cc1 | 2600 (inactive) |
| Cc1cc(CNCc2c(C(=O)N(C)Cc3ccccc3)nc3ccccn23)nn1C | 2160 (inactive) |
| CCCC(NS(=O)(=O)c1ccc(OC)cc1)C(=O)O (centres undefined) | 20900 (active) |
| Nc1ncnc2c1ncn2[C@@H]1O[C@H](C(=O)N2CCCN(Cc3ccccc3F)CC2)[C@@H](O)[C@H]1O | 5460 (inactive) |
| Cc1cc(C)c2nc3nc(C)cc(C)c3c(N)c2c1 | 2140 (inactive) |
| CCOC(=O)c1ccc(NC(=O)c2ccc(NC(=O)C3CCCO3)cc2)cc1 (centres undefined) | 3420 (inactive) |
| CCN(CC)C(=O)CSc1nnc(-c2ccc(S(=O)(=O)NCc3ccccc3Cl)cc2)o1 | 16600 (active) |
| CCN(CC)C(=O)c1sc2nc(-c3ccccc3)ccc2c1N | 4300 (inactive) |
| CCCCc1c(-c2ccc(Br)cc2)ncn1CCc1ccccc1OC | 5930 (inactive) |
| Cn1c2ccccc2n2c(=O)c(=O)n(CC(=O)c3ccc(F)cc3)nc12 | 8720 (inactive) |
| COc1ccc(NC(=O)c2sc(=O)n(Cc3ccc(S(=O)(=O)N(C)C)cc3)c2C)cc1 | 5230 (inactive) |
| O=C(COC(=O)c1n[nH]c2ccccc12)Nc1ccccc1Br | 3780 (inactive) |
| CCOC(=O)C1=C(CCc2ccccc2)NC(=O)NC1c1ccc2ccccc2c1 (centres undefined) | 3820 (inactive) |
| COc1ccc(/C=N/Nc2ncnc3sc4c(c23)CCCC4)cc1O | 1980 (inactive) |
| O=C(NCCCN1CCCCCC1)c1ccc(N2CCCC2=O)cc1 | 3260 (inactive) |
| CN(Cc1ccccc1)C(=O)[C@@H]1CCCN1C(=O)[C@@H]1CCCN1C(=O)c1c(F)cccc1F | 5720 (inactive) |
| CCOC(=O)c1cc2cc(C)ccc2[nH]1 | 4370 (inactive) |
| CN(Cc1nc2ccccc2s1)C(=O)c1ccc(F)cc1 | 3850 (inactive) |
| O=C(NCC(F)(F)F)Nc1nnc(C(F)(F)F)s1 | 2520 (inactive) |
| COc1ccccc1CCNC(=O)c1cnccn1 | 16600 (active) |
| CCCC(=O)N1CCC1(C)C(=O)Nc1ccc(-n2cncn2)cc1 (centres undefined) | 4100 (inactive) |
| CC(=O)Nc1ccc(S(=O)(=O)N2CCN(S(=O)(=O)c3cccs3)CC2)cc1 | 6050 (inactive) |
| COc1ccc(OC)c(NC(=O)CC(Cc2ccccc2OC)C(=O)O)c1 (centres undefined) | 21100 (active) |
| COc1ccc(C(C)(O)c2nc(-c3cc(F)cc(F)c3)cs2)cc1 (centres undefined) | 3820 (inactive) |

| Compound | fluorescence intensity |
| --- | --- |
| COc1ccc(-n2ncc3c(N4CCCc5ccccc54)ncnc32)cc1 | 11300 (inactive) |
| CCCCc1nc2ccc(F)cc2cc1C | 6420 (inactive) |
| CC1(C(=O)Nc2cccc3c2CCCC3)CCN1C(=O)C1(c2ccccc2)CC1 (centres undefined) | 3760 (inactive) |
| COCCOC(=O)C1=C(C)Nc2nc(C)nn2C1c1ccccc1 (centres undefined) | 17100 (active) |
| C=C(C)CNC(=S)Nc1ccc(S(=O)(=O)Nc2cnc3ccccc3n2)cc1 | 4200 (inactive) |
| Fc1cnc(N2CCOCC2)nc1NCc1ccccc1 | 19200 (active) |
| COc1ccc(OCc2ccc(-c3nc4ccccc4c(=O)n3N)o2)cc1 | 2450 (inactive) |
| CCC(=NCc1ccco1)c1c(O)n(Cc2ccccc2)c(=O)[nH]c1=O | 16900 (active) |
| COc1ccc(S(=O)(=O)N2CCC(C(=O)N3CCc4ccccc4C3)CC2)cc1OC | 18500 (active) |
| O=C(CNC(=O)c1cc2c(s1)CCC2)Nc1ccccc1Br | 24100 (active) |
| Cn1c(=O)c2c(nc(Br)n2CCSc2nc3ccccc3o2)n(C)c1=O | 20900 (active) |
| CC(C)N1CCC(=NNc2ccc([N+](=O)[O-])cc2S(=O)(=O)N2CCOCC2)CC1 | 3480 (inactive) |
| O=C1NC2(CCCCC2)N=C1c1ccccc1 | 24900 (active) |
| C[C@@H]1CN([C@@H](C)CO)C(=O)c2cc(Br)cnc2O[C@H]1CN(C)Cc1ccc(-c2ccccc2)cc1 | 2930 (inactive) |
| O=c1c2ccccc2oc2nc3n(c(=O)c12)CCCS3 | 10300 (inactive) |
| OC(c1cc(Cl)cc(Cl)c1)c1ncc(-c2ccccc2C(F)(F)F)[nH]1 (centres undefined) | 2910 (inactive) |
| CN(CC1CCCN(CCc2cccc(C(F)(F)F)c2)C1)C(=O)c1ccc2nc[nH]c2c1 (centres undefined) | 5960 (inactive) |
| CC1(C(=O)NCc2cccc3ccccc23)CCN1Cc1ccc(-c2ccccc2)o1 (centres undefined) | 3560 (inactive) |
| COCCCn1c(SCc2cccc(OC)c2)nc2cc(OC)c(OC)cc2c1=N | 23400 (active) |
| CCOC(=O)[C@]12CCCC=C1N(Cc1cccc3ccccc13)C(=O)[C@H](CC(=O)NCC13CC4CC(CC(C4)C1)C3)C2 | 5880 (inactive) |
| O=C(c1ccc(F)cc1)N1CCCC(c2nc(-c3cccs3)no2)C1 (centres undefined) | 4320 (inactive) |
| O=C(CN(CC1CCCO1)C(=O)CNS(=O)(=O)c1ccccc1)NCc1ccccc1 (centres undefined) | 4900 (inactive) |
| O=C(C1CCCO1)N1CCC(c2nc3ccccc3[nH]2)CC1 (centres undefined) | 9970 (inactive) |
| CN(C)C(CNC(=O)c1ccc(OCc2cn3ccccc3n2)cc1)c1ccco1 (centres undefined) | 4090 (inactive) |

| Compound | fluorescence intensity |
| --- | --- |
| Cc1ccc(-c2noc(CN3CCN(Cc4ccccc4)CC3)n2)cc1 | 23500 (active) |
| O=C(NC1CCN(C(=S)Nc2ccc(Cl)cc2)CC1)C1CCCCC1 | 3100 (inactive) |
| Cc1nn(CC(=O)NCCc2ccccc2)c(=O)c2cc3occc3n12 | 4600 (inactive) |
| CCc1cccc(C)c1NC(=O)CSc1nnc(-c2ccco2)n1N | 23800 (active) |
| Cc1cc(Br)ccc1NC(=O)CCCOc1cc(=O)n(C)c2ccccc12 | 3350 (inactive) |
| CCOP(=O)(OCC)C(Cc1ccccc1)N=C(c1ccccc1)c1ccccc1 (centres undefined) | 5750 (inactive) |
| Cc1cc(Cl)nc(NC(=O)Nc2cccc(Cl)c2)n1 | 3440 (inactive) |
| CC(C)NC(=O)CSc1nnc(COc2ccccc2Cl)o1 | 4480 (inactive) |
| COC(=O)[C@]12CCCCC=C1N(Cc1cccc3ccccc13)C(=O)[C@H](CC(=O)N1CCOCC1)C2 | 4200 (inactive) |
| COC(=O)c1ccccc1NS(=O)(=O)c1ccc2[nH]c(=O)[nH]c2c1 | 2520 (inactive) |
| C=CCn1c(SCC(=O)c2ccc(Br)cc2)nnc1C(C)NC(=O)Cc1ccc(OC)cc1 (centres undefined) | 23200 (active) |
| Cc1ccccc1C(=O)NNC(=O)CN1C(=O)c2ccccc2C1=O | 2780 (inactive) |
| COc1ccccc1-n1ccnc1SCC(=O)NC(C)(C)C | 3990 (inactive) |
| CC(=O)Nc1cc(-c2ccc(N3CCN(C)CC3)cc2)cn2c(-c3cccc(C(=O)N(C)C)c3)cnc12 | 2910 (inactive) |
| Cc1ccc(CCNC(=O)C2CCN(S(=O)(=O)N3CCCC3)CC2)cc1 | 9470 (inactive) |
| CC(=O)Nc1c2c(nn1-c1cccc(C)c1)CSC2 | 5830 (inactive) |
| O=c1c2ccccc2nc(CBr)n1-c1ccc(Cl)cc1 | 3850 (inactive) |
| CC(=O)Nc1cc(-c2cccc(CO)c2)cn2c(-c3cccc(C(F)(F)F)c3)cnc12 | 3820 (inactive) |
| CCOc1ccc(N=Cc2c(O)n(-c3cccc(C)n3)c(=O)c3ccccc23)cc1 | 20300 (active) |
| COCCCNC(=O)c1cccc2c(-c3ccc(O)c(OC)c3)coc12 | 3660 (inactive) |
| CC(=O)NS(=O)(=O)c1ccc(N/C(N)=N/c2nc(C)cc(C)n2)cc1 | 3910 (inactive) |
| Cc1cc2nc(-c3ccc(F)cc3)c(Cc3ccsc3)n2c(C)c1Br | 4760 (inactive) |
